This is an account of results in PubChem BioAssay.

A short description of assay [1]: E. coli DRC41 culture turbidity changes, primary screen, E. coli filamentation inducer project, strain DRC41, OD650, 48 h (AID 1152).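 Also: E. coli MC1000 strain DRC41 lacking acrAB efflux pump and sulA.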 Conditions: E. coli DRC41 (acrAB sulA), higher = more signal, called active from +8 up or from −8 down.
The nature of assay [2]: small-molecule binders of probe aLefty1, primary screen, biochemical, small-molecule microarray, 635/667 nm fluorescence (AID 1153).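 Also: score merges spot fluorescence with signal-to-noise ratio from the scanned slide images.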 Particulars: higher = more signal.
A short description of assay [3]: PSAC antagonists in infected red cells, primary screen, cell-based, P. falciparum Indochina, OD700, 1 h (AID 1154). Conditions: P. falciparum Indochina infected RBC osmotic lysis, higher = more signal, called active from +8 up or from −8 down.
Assay [4] in a line: PSAC antagonists in infected red cells, primary screen, cell-based, P. falciparum Indochina, OD700, 2 h (AID 1155).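 Also: lysis reports solute entry through the parasite surface anion channel PSAC; channel blockers reduce lysis of infected cells.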 Particulars: P. falciparum Indochina infected erythrocytes, osmotic lysis OD700; higher = more signal, called active from +8 up or from −8 down.
The nature of assay [5]: osmotic lysis modulators in infected erythrocytes, primary screen, PSAC antagonist project, cell-based, P. falciparum Indochina, OD700, 3 h (AID 1156). Conditions: higher = more signal, called active from +8 up or from −8 down.
A short description of assay [6]: PSAC antagonists in infected red cells, primary screen, cell-based, P. falciparum Indochina, OD700, 18 h (AID 1157). Particulars: P. falciparum Indochina infected erythrocytes, osmotic lysis OD700, 18 h; higher = more signal, called active from +8 up or from −8 down.
Assay [7] in a line: modulators of S6 phosphorylation in cells, primary screen, cell-based, A549, cytoblot, luminescence, serum-stimulated (AID 1158).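 Also: serum-stimulated A549 lung adenocarcinoma cells; signal is phosphorylated S6 detected by cytoblot immunostaining with HRP secondary.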 Conditions: A549 phospho-S6 cytoblot, 5 h, higher = more signal.
Assay [8] concerns the target NADPH oxidase 2 (Homo sapiens) (UniProt P04839). The assay can be described thus: NOX2-dependent H2O2 signal modulators, primary screen, NOX inhibitor project, cell-based, HEK293-NOX2, PMA-stimulated, Amplex Red fluorescence (AID 1159). Also: test concentration not given here. Particulars: 45 min, higher = more signal, called active from +8 up or from −8 down.
For assay [9], the target named is NADPH oxidase 4 (Homo sapiens) (UniProt Q9NPH5). Nature of the assay: NOX4-dependent H2O2 signal modulators, primary screen, NOX inhibitor project, cell-based, HEK293-NOX4, tetracycline-induced, Amplex Red fluorescence (AID 1160). Conditions: 45 min, higher = more signal, called active from +8 up or from −8 down.
Assay [10] concerns the target NADPH oxidase 5 (Homo sapiens) (UniProt Q96PH1). Nature of the assay: NOX5-dependent H2O2 signal modulators, primary screen, NOX inhibitor project, cell-based, HEK293-NOX5, Amplex Red fluorescence (AID 1161). Conditions: HEK293-NOX5, ionomycin, 45 min, higher = more signal.

Each structure is given as a SMILES string. Calls of active or inactive are those of the source.

NADPH oxidase 4 (Homo sapiens), sequence (Q9NPH5 whole entry, looked up): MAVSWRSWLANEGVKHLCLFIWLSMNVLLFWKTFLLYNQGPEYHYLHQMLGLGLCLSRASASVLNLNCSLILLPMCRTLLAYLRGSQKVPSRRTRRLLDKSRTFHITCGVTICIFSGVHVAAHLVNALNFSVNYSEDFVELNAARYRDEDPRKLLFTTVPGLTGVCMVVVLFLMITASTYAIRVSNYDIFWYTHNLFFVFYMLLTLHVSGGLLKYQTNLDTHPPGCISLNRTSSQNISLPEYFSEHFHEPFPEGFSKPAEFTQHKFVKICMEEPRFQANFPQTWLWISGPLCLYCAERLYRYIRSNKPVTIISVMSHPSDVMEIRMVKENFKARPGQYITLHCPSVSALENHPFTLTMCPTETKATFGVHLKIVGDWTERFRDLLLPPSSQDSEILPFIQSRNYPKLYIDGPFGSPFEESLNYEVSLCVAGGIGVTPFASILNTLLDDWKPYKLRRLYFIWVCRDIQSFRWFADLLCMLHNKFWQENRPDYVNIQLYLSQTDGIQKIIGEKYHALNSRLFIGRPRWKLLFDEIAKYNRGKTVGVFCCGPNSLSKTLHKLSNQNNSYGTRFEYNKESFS
NADPH oxidase 2 (Homo sapiens), sequence (P04839 whole entry, looked up): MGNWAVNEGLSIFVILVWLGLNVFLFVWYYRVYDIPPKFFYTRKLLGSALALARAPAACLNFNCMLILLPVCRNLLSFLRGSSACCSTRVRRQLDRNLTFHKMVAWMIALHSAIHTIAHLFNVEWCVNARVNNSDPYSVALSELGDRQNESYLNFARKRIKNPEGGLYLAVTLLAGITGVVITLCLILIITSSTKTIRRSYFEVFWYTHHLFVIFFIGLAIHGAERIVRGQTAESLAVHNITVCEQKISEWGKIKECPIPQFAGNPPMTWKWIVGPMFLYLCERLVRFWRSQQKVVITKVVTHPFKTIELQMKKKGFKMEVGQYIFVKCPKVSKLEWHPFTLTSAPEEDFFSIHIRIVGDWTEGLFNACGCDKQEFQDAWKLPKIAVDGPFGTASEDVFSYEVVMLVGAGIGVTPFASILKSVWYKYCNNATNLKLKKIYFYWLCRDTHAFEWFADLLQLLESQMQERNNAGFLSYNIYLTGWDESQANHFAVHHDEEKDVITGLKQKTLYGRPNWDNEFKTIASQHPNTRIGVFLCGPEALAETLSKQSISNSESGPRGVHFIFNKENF
NADPH oxidase 5 (Homo sapiens), sequence (Q96PH1 whole entry, looked up): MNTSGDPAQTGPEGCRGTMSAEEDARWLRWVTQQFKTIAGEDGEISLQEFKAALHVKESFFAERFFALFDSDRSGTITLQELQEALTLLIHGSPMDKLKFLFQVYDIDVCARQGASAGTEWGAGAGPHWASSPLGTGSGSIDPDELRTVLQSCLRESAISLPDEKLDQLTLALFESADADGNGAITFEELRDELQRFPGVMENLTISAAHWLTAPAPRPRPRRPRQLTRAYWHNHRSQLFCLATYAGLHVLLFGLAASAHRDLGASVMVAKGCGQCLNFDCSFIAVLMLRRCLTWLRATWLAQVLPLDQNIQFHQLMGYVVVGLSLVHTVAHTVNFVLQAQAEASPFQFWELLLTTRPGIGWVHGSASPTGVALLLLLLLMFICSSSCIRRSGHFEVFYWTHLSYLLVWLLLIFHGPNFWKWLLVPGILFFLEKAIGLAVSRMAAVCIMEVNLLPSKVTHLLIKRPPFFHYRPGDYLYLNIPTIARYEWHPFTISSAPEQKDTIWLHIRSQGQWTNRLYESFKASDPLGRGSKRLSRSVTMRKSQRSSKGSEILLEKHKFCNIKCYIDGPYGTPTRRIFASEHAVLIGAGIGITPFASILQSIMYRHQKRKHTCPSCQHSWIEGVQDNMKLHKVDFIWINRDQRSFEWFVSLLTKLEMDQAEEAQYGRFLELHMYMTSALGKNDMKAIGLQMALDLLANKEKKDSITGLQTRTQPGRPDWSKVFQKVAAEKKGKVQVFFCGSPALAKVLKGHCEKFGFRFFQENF

Regarding `[N-]=[N+]=NCc1ccccc1C[C@]1(C(=O)NCCN2CCOCC2)COC(c2ccc(OCCCO)cc2)=N1`, the z-score in assay [1] was 0.581 (inactive); in [3], 23.9 (active); in assay [4], 10.2 (active); in [5], 3.35 (inactive); in assay [6] it was 2.09 (inactive); in [7], 0.132. For the same compound, the z-score in assay [8] is -0.379 (inactive); in assay [9], 0.846 (inactive); in [10], 0.109. For the same compound, the composite z-score in [2] was determined as 0.265.

Take `COC(=O)[C@@]1(Cc2ccc(OC)cc2)[C@H]2c3cc(C(=O)N(C)C)n(Cc4cc(F)c(F)c(F)c4)c3C[C@H]2CN1C(=O)c1ccccc1`: the z-score in assay [1] is -1.69 (inactive); in assay [3], 3.64 (inactive); in assay [4], 0.0174 (inactive); in assay [5] it was 1.3 (inactive); in [6], -1.37 (inactive); in assay [7] it was 0.968. Besides, the z-score in assay [8] was -2.92 (inactive); in [9], -1.41 (inactive); in [10], -2.54. The same compound showed a composite z-score in assay [2] of 0.946.

Consider `CCCC=C(CCC)[C@@H](NS(=O)(=O)CC)c1ccccc1`, for which the z-score in assay [1] was -1.84 (inactive); in assay [3], 0.19 (inactive); in assay [4] it was -0.0273 (inactive); in assay [5], -1.28 (inactive); in assay [6] it was 0.716 (inactive); in assay [7], -0.259. The values for the z-score in assay [8], in assay [9] and in [10] were -1.32 (inactive), -2.4 (inactive) and 2.02, respectively. The compound also displayed a composite z-score in assay [2] of 0.443.

As for `C=CC[C@@]1(C(=O)NCC(O)CO)N=C(c2ccc(OCCCO)cc2)O[C@@H]1c1ccccc1` (stereo not given in full), the z-score in [1] was 0.529 (inactive); in assay [3], 22.6 (active); in assay [4], 4.36 (inactive); in [5], 1.12 (inactive); in [6] it was 0.394 (inactive); in assay [7], -0.0453. The z-score was 0.325 (inactive) in assay [8], 1.02 (inactive) in assay [9] and 1.69 in [10]. Further, the composite z-score in assay [2] turned out to be 0.366.

As for `O=C(N1CCOCC1)[C@@]1(CCS(=O)(=O)c2ccccc2)COC(c2ccc(OCCCO)cc2)=N1`, the z-score in [1] is 1.04 (inactive); in assay [3], 23.8 (active); in assay [4] it was 9.6 (active); in assay [5], 1.75 (inactive); in assay [6], 1.3 (inactive); in assay [7], -0.713. Further, the values for the z-score in assay [8], in assay [9] and in [10] were -1.79 (inactive), 0.44 (inactive) and -0.597, respectively. The composite z-score in assay [2] was -0.356.

Regarding `NCCCCCCNC(=O)[C@H]1C[C@H]2C(=O)N3CCC[C@H]3C(=O)N2[C@H]1c1ccc(O)cc1`, the z-score was -0.247 (inactive) in [1]; 1.55 (inactive) in [3]; 0.507 (inactive) in assay [4]; 0.403 (inactive) in [5]; 0.253 (inactive) in assay [6]; 0.648 in assay [7]. Besides, the z-score was -0.019 (inactive) in [8], 0.901 (inactive) in assay [9] and 0.386 in [10]. The composite z-score in assay [2] was -0.19.

As to `CCCc1cc2c(n1Cc1ccc(OC)cc1)C(C)C1CN(C(=O)c3ccccc3)C(C)(C(=O)OC)C21` (stereo not given), the z-score was -2.02 (inactive) in assay [1]; 3.99 (inactive) in assay [3]; 0.713 (inactive) in assay [4]; 1.27 (inactive) in [5]; 0.25 (inactive) in [6]; -0.57 in [7]. The z-score in [8] is -1.55 (inactive); in [9], -3.23 (inactive); in assay [10], -3.28. The compound further registered a composite z-score in assay [2] of 1.1.

Turning to `CCOC(=O)C[C@H]1[C@H](OC(=O)c2ccc(C(=O)c3ccccc3)cc2)[C@@H](NC(=O)C2CCCCC2)c2cc(OCCCO)ccc2N1C(=O)Cc1ccc(OC)cc1`, the z-score in assay [1] was 0.522 (inactive); in assay [3] it was 2.32 (inactive); in [4], 0.744 (inactive); in assay [5] it was 0.0357 (inactive); in assay [6], -0.206 (inactive); in assay [7] it was 0.0093. In addition, the z-score was -1.38 (inactive) in assay [8], 0.626 (inactive) in assay [9] and 1.74 in assay [10]. Besides, the composite z-score in assay [2] came to 0.271.

For `C#CCNS(=O)(=O)N(C)C`, the z-score in assay [1] was 1.14 (inactive); in assay [3], 0.132 (inactive); in assay [4], 0.262 (inactive); in assay [5], -0.395 (inactive); in assay [6] it was 0.0625 (inactive); in assay [7], 0.32. For the same compound, the results for the z-score in assay [8], in [9] and in assay [10] were -0.533 (inactive), 0.183 (inactive) and 0.112, respectively. In addition, the composite z-score in [2] was -0.103.

With `COc1ccc([Si](C)(C)[C@H]2[C@H](CCO)O[C@@]3(C(=O)N(Cc4cccc(N5CCOC5=O)c4)c4ccccc43)[C@@H]2C)cc1`, the z-score is -0.286 (inactive) in [1]; 31.7 (active) in [3]; 29.4 (active) in assay [4]; 1.37 (inactive) in assay [5]; 3.36 (inactive) in [6]; 0.469 in assay [7]. Further, the results for the z-score in [8], in assay [9] and in assay [10] were -1.96 (inactive), 0.553 (inactive) and 0.479, respectively. In addition, the composite z-score in assay [2] is -0.0917.

In the case of `C[C@H]1NC(=O)C([C@@H](C)OCc2ccccc2)NC(=O)[C@@]23C(=O)N[C@@H](Cc4ccccc4)C2[C@H](C)[C@@]2(C)O[C@H]2C3/C=C/CC/C=C/CNC1=O` (stereo not given in full), the z-score was 1.85 (inactive) in assay [1]; 1.79 (inactive) in [3]; 0.76 (inactive) in assay [4]; 0.89 (inactive) in [5]; 0.107 (inactive) in assay [6]; 0.888 in assay [7]. The z-score in assay [8] is 1.24 (inactive); in assay [9], -0.179 (inactive); in assay [10], 0.815. Also, in assay [2], the composite z-score is -0.0094.

As for `NC(=O)[C@@H]1[C@H]2C(=O)O[C@H](c3ccccc3)[C@H](c3ccccc3)N2[C@H](c2ccccc2OCCO)[C@@]12C(=O)Nc1ccc(C#CCCO)cc12`, the z-score was 1.41 (inactive) in assay [1]; 14.3 (active) in [3]; 0.966 (inactive) in [4]; -2.23 (inactive) in assay [5]; -1.18 (inactive) in assay [6]; 1.02 in [7]. Further, the z-score is 2.03 (inactive) in assay [8], 1.18 (inactive) in [9] and 1.02 in assay [10]. Besides, the composite z-score in [2] was -0.0464.

Consider `CC(C)N1CC=CC23O[C@@H]4C=CCOC(=O)[C@@H]4[C@H]2C(=O)N(CCCCCCO)[C@@H]3C1=O` (stereo not given in full), for which the z-score was 0.864 (inactive) in [1]; 0.855 (inactive) in [3]; 0.619 (inactive) in assay [4]; 0.343 (inactive) in [5]; 0.65 (inactive) in [6]; -0.0596 in assay [7]. The z-score in assay [8] was 0.936 (inactive); in assay [9], -0.482 (inactive); in assay [10], 1.26. The composite z-score in assay [2] was -0.184.

As for `C[N+](C)(C)CCCCCCNC(=O)[C@@H]1C[C@@H]2C(=O)NCC(=O)N2[C@@H]1c1cccc(OCCO)c1`, the z-score was 1.73 (inactive) in assay [1]; 3.17 (inactive) in assay [3]; -1.25 (inactive) in [4]; 1.56 (inactive) in assay [5]; -1.95 (inactive) in assay [6]; 0.927 in [7]. The z-score in [8] was -2.72 (inactive); in assay [9], -4.12 (inactive); in assay [10], -5.67. In addition, in assay [2], the composite z-score was 0.197.

As to `O=C(O)[C@]1(CCS(=O)(=O)c2ccccc2)N=C(c2ccc(OCCCO)cc2)O[C@@H]1c1ccccc1`, the z-score in [1] was 0.139 (inactive); in assay [3] it was 11.3 (active); in assay [4] it was 1.11 (inactive); in [5] it was 0.327 (inactive); in [6], -0.169 (inactive); in assay [7] it was -0.515. The z-score in assay [8] is -0.298 (inactive); in assay [9], 0.578 (inactive); in assay [10], 1.1. The composite z-score in assay [2] was 0.528.

As to `O=C1c2ccccc2[C@](Cc2ccccc2I)(C(=O)NC2CC2)[C@H](c2ccc(CO)cc2)N1Cc1ccccc1Cl`, the z-score in [1] is -1.03 (inactive); in assay [3] it was 8.39 (active); in assay [4], 0.825 (inactive); in assay [5] it was 2.82 (inactive); in assay [6], 0.966 (inactive); in [7], -0.283. Further, the z-score was 0.717 (inactive) in [8], 0.466 (inactive) in assay [9] and 0.739 in [10]. In [2], this compound registered a composite z-score of 0.44.

In the case of `COCCOC(=O)N1C(=O)[C@@]2(c3cc(C#CCC(C(=O)OC)C(=O)OC)ccc31)[C@H](C(=O)N1CCCCCCC1)[C@H]1C(=O)O[C@H](c3ccccc3)[C@H](c3ccccc3)N1[C@@H]2c1ccc(O)cc1`, the z-score is 0.683 (inactive) in [1]; 0.915 (inactive) in assay [3]; 0.444 (inactive) in assay [4]; 0.678 (inactive) in assay [5]; 0.336 (inactive) in [6]; -0.0955 in assay [7]. For the same compound, the z-score in [8] was 1.32 (inactive); in assay [9], -0.378 (inactive); in assay [10] it was 1.01. The compound further showed a composite z-score in assay [2] of 2.46.

In the case of `COCCOC(=O)N1C(=O)[C@@]2(c3cc(C#Cc4ccc(OC)cc4)ccc31)[C@H](C(=O)N1CCc3cc(OC)c(OC)cc3C1)[C@H]1C(=O)O[C@H](c3ccccc3)[C@H](c3ccccc3)N1[C@@H]2c1ccc(OCCO)cc1`, the z-score in assay [1] was 0.59 (inactive); in assay [3], 6.15 (inactive); in assay [4], 2.99 (inactive); in assay [5], 1.69 (inactive); in [6], 1.42 (inactive); in [7] it was 0.228. In addition, the z-score in [8] was -0.306 (inactive); in [9], -1.58 (inactive); in [10], -0.623. The same compound had a composite z-score in assay [2] of 0.0391.
